Compound activity deposited in PubChem by Broad Institute.
SIRT5 block = sirtuin-5 (human) deacylase inhibition; Q9NXA8; Purified SirT5, succinyl-peptide AMC, trypsin-coupled fluorescence; hit rate 1.1% among 330,000; inhibition, % at 15 µM; AID 652115; in the data active = inhibition above about 15%
FGF22 binding = shifts melting point of recombinant human FGF22; Q9HCT0; recombinant FGF22 thermal shift, SYPRO orange fluorescence; percent of sucrose octasulfate shift, DMSO zero; activity (Tm shift, normalised), % at 9.99 µM; hit rate 1.5% among 340,000; AID 651658;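 active = mean Tm shift, scaled 0 neutral to 100 positive control, at about 1.3% or above, every replicate too, limit read from the data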
Target sequence (Q9HCT0 whole entry, looked up): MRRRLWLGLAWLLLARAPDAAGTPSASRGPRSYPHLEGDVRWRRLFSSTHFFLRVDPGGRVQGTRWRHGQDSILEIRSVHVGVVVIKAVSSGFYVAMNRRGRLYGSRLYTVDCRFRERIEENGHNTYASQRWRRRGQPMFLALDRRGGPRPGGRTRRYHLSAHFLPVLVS
dFosB act = activators of mouse delta FosB homodimer; hit rate 0.99% among 340,000; purified delta FosB, TAMRA-CDK5 oligo fluorescence polarization; percent of positive-control signal above neutral wells; activation, % at 25 µM; AID 493131; P13346;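 active = mean activation above about 17%, with every replicate also reaching it, limit read from the data, passing the limit was not always enough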
Target sequence (P13346 whole entry, looked up): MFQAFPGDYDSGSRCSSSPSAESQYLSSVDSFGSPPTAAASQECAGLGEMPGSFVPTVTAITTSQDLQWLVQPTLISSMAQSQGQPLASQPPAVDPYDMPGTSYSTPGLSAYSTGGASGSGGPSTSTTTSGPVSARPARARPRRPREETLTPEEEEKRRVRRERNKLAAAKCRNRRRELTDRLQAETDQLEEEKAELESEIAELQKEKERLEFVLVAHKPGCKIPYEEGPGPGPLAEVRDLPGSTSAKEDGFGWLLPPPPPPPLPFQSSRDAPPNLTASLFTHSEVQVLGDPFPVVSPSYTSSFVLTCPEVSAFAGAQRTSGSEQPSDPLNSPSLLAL
CDK5 p35 inh = blocks human CDK5/p35 kinase activity | Recombinant CDK5/p35, ADP-Glo luminescence, 60 min | inhibition, % at 10 µM | hit rate 0.01% among 330,000 | AID 488839;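 active = highest replicate inhibition of at least 50% and at least 75% of replicates reaching 50%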;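 note: plate controls were DMSO neutral control for no effect and GW8510 at 10 µM for full effect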
PglD DTNB = PglD (C. jejuni) enzyme inhibition. AID 602405. inhibition, % at 12.5 µM. purified PglD enzyme, DTNB colorimetric CoA detection. hit rate 0.098% among 360,000; in the data active = inhibition above about 16%, passing the limit was not always enough
PvdQ inh = blocks Pseudomonas aeruginosa PvdQ acylase activity; purified PvdQ acylase, fluorescence plate reader; inhibition, % at 10 µM; hit rate 0.063% among 340,000; AID 488965; in the data active = inhibition above about 30%, passing the limit was not always enough;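 note: 0% = vehicle neutral wells and 100% = reference inhibitor wells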
* = called active by the depositor; ? = inconclusive; nt = no result given. An excerpt weighted towards active compounds, which were near 2.8% of everything screened.

SMILES | SIRT5 block | FGF22 binding | dFosB act | CDK5 p35 inh | PglD DTNB | PvdQ inh
O=C(C1CCC1)N1CCN(c2ccc(Cl)cc2)CC1 | -5 | 0 | 1 | 0 | 0 | 36*
COc1ccc(S(=O)(=O)Nc2c(C)nc3nc[nH]n3c2=O)cc1 | 0 | 43* | -5 | 0 | 6 | -11
COc1ccc(Cl)cc1-n1c(=S)sc2c(=O)[nH]c(SCC(=O)C(C)(C)C)nc21 | 1 | 1 | -11 | 0 | -1 | -10
CCOC(=O)/C(C#N)=C/c1cc2ccccc2nc1N1CCCCC1 | 112* | 0 | -11 | 1 | nt | 11
CCCNC(=O)COC(=O)c1ccc(Cl)c(S(=O)(=O)N2CCCC2)c1 | nt | nt | -5 | -1 | -1 | 3
O=C(NNS(=O)(=O)c1ccc(Br)cc1)c1sccc1-n1cccc1 | 2 | 44* | -3 | 4 | nt | 2
CC(C)NC(=O)N(C)C[C@@H]1Oc2ncc(C#CC3(O)CCCC3)cc2C(=O)N([C@H](C)CO)C[C@H]1C | -2 | 0 | nt | nt | -6 | nt
CCCc1ccc(-c2cc(C(=O)NCCc3ccc(S(N)(=O)=O)cc3)c3ccccc3n2)cc1 | nt | nt | 11 | 0 | nt | -6
Cc1ccc(NC(=O)Cn2nnc(C(=O)Nc3ccc(F)c(Cl)c3)c2N)cc1 | -1 | 0 | ? | 0 | -3 | 5
C[C@@H]1CN([C@H](C)CO)C(=O)c2cc(NS(=O)(=O)c3ccccc3)ccc2O[C@@H](C)CCCCO[C@H]1CN(C)Cc1ccc(C(F)(F)F)cc1 | 19* | nt | nt | nt | -10 | nt
COc1ccccc1C(=O)NC(=S)N1CCCc2ccccc21 | 1 | 0 | 0 | -2 | -4 | -12
CN1C(=O)c2cc(NS(C)(=O)=O)ccc2OC[C@@H]2O[C@@H](CC(=O)NCc3ccccc3)CC[C@@H]21 | -1 | 0 | nt | nt | -31 | nt
CCOC(=O)Nc1ccc2c(COC(=O)CNS(=O)(=O)c3cccc(Br)c3)cc(=O)oc2c1 | nt | nt | ? | 0 | 2 | -2
COc1cc(/C=C2/NC(=O)N(CC(=O)Nc3ccc(C)cc3)C2=O)ccc1Oc1ccc([N+](=O)[O-])cn1 | 3 | 0 | 18* | -1 | nt | 0
Cc1ccc(C)c2sc(NC(=O)c3ccc(N4C(=O)CCC4=O)cc3)nc12 | -3 | 0 | -7 | 2 | -3 | 14
C[C@H]1CN([C@@H](C)CO)S(=O)(=O)c2ccc(C#Cc3cccc(F)c3)cc2O[C@H]1CN(C)S(=O)(=O)c1ccccc1F | 42* | 0 | nt | nt | 3 | nt
O=C(C[C@@H]1CC[C@@H](NC(=O)C2CC2)[C@H](CO)O1)NCc1ccccc1Cl | 0 | 0 | nt | nt | 2 | nt
Cc1ccc(CN2CCNC(=O)C2CC(=O)N(C)CCc2ccccc2)cc1 (stereo not drawn) | 11 | 0 | -6 | 0 | 11 | -12
COc1ccc(C(=O)Nc2ccc3oc(-c4cccnc4)nc3c2)cc1OC | -1 | 0 | -18 | 2 | nt | -8
c1cc(CNCC2CCCO2)ccn1 (stereo not drawn) | -3 | 43* | -4 | -2 | nt | 0
COc1ccc(NC(=O)Nc2ccc3c(c2)[C@@H]2C[C@@H](CC(=O)N4CCOCC4)O[C@@H](CO)[C@@H]2O3)cc1 | nt | 0 | nt | nt | -2 | nt
O=C1CCCC/C1=C\Nc1ccc(C(=O)O)c(O)c1 | 23* | 0 | -5 | -10 | nt | 2
COc1cc(OC)cc(C(=O)NCc2cc(C)nc3ccccc23)c1 | -3 | 44* | -17 | 0 | nt | -2
CCOC(=O)c1csc(NC(=O)c2ccccc2)n1 | 0 | 0 | 0 | -1 | -2 | 19
O=C(/C=C/c1ccc2c(c1)OCO2)Nc1nc2ccccc2s1 | nt | nt | 19* | 0 | 6 | 14
SMILES | SIRT5 block | FGF22 binding | dFosB act | CDK5 p35 inh | PglD DTNB | PvdQ inh
CC1=NN(C(=O)c2ccc(Cn3cc([N+](=O)[O-])cn3)cc2)C(O)(C(F)(F)F)C1 (stereo not drawn) | 18* | 0 | -5 | -1 | nt | -6
COc1ccc(CNC(=O)C[C@@H]2C=C[C@H](NC(=O)c3ccc4c(c3)OCO4)[C@@H](CO)O2)cc1 | 0 | 0 | nt | nt | -5 | nt
CNC[C@H]1Oc2c(N)cccc2C(=O)N([C@H](C)CO)C[C@@H]1C | 3.0* | 0 | nt | nt | 3 | nt
C[C@H]1CCCCO[C@H](CN(C)Cc2ccc(C(F)(F)F)cc2)[C@@H](C)CN([C@@H](C)CO)C(=O)c2cc(NS(=O)(=O)c3ccccc3)ccc2O1 | 20* | nt | nt | nt | -3 | nt
CO[C@H]1CN(C)C(=O)c2cc(NC(=O)c3ccc(F)cc3)ccc2OC[C@H](C)N(C(=O)CN(C)C)C[C@@H]1C | -1 | nt | nt | nt | 1 | nt
Cc1ccc(CN2CCN(Cc3cccc(OCCO)c3)CC2CCO)o1 (stereo not drawn) | 0 | 44* | -6 | 0 | nt | 6
COc1ccc2cc(C#N)c(Nc3cccc(F)c3)nc2c1 | -4 | 44* | 1 | 0 | nt | 1
CCOCC(=O)Nc1cc(C(=O)NCCc2ccccc2)ccc1Cl | -2 | 11* | -6 | 2 | nt | -9
COc1ccccc1NC(=O)CNc1ccc(F)c(Cl)c1 | 31* | 0 | 0 | 1 | nt | -17
Cc1noc(C)c1C(=O)Nc1nc(-c2cccs2)cs1 | -1 | 0 | -4 | 0 | 3 | 11
Cc1cc(CNC(=O)CC2C(=O)NCCN2Cc2ccccc2C(F)(F)F)on1 (stereo not drawn) | 29* | 0 | -5 | -4 | nt | 1
Clc1ccc(-c2nc(-c3ccncc3)no2)c(Cl)c1 | -3 | 0 | 3 | -2 | 9 | -10
Cc1ccccc1-c1ccc2c(c1)O[C@@H](CN(C)C)[C@H](C)CN([C@@H](C)CO)S2(=O)=O | -3 | 0 | nt | nt | 2 | nt
CC1CCN(C(=O)COC(=O)c2cc3ccccc3oc2=O)CC1 | nt | 44* | -3 | -1 | 1 | -10
CCOC(=O)CCCCCC(=O)Nc1ccc2c(c1)C(=O)N([C@H](C)CO)C[C@@H](C)[C@@H](CN(C)S(=O)(=O)c1ccc(C)cc1)OCCCC[C@H](C)O2 | 21* | 0 | nt | nt | nt | nt
O=C(COC(=O)c1ccc([N+](=O)[O-])s1)Nc1cccc(S(=O)(=O)NC2=NCCCCC2)c1 | 26* | 0 | -2 | 1 | nt | -1
CC(=O)N1CCN(CC(=O)Nc2ccc(C)c(S(=O)(=O)N(C)C)c2)CC1 | -3 | 43* | -9 | -1 | nt | -10
CCS(=O)(=O)N1CC2(C1)CN(S(=O)(=O)c1cn(C)cn1)[C@@H](CO)c1[nH]c3cc(OC)ccc3c12 | 30* | 0 | nt | nt | nt | nt
COc1ccc(NC(=O)N2CC(=O)N3[C@@H](CO)[C@H](c4ccc(C#CCC5CCCC5)cc4)[C@@H]3C2)cc1 | 11 | nt | nt | nt | nt | nt
CNc1ccc(C2(O)C(=O)c3ccccc3C2=O)cc1 | 0 | 43* | -3 | 0 | 1 | -3
COc1cccc(C2NC(c3cccc(OC)c3O)C(C)C(=O)C2C)c1O (stereo not drawn) | 1 | 0 | -4 | -1 | 4 | -9
O=C(c1ccco1)N1CCN(Cc2nc(Cc3ccccc3)no2)CC1 | -3 | 0 | 2 | 0 | nt | 2
CCc1nnc(NC(=O)CSc2sc3c(O)cc(=O)[nH]c3c2C#N)s1 | 29* | 0 | -15 | -3 | 0 | -7
CCCCN(C=O)c1c(CC)nc2ccc(C(=O)N3CCCCC3)cn12 | 44* | 0 | nt | nt | -4 | nt
C[C@H](CO)N1C[C@H](C)[C@H](CN(C)Cc2cccc(C(F)(F)F)c2)OCc2ccccc2-c2ccccc2C1=O | 20* | -1 | nt | nt | nt | nt
